Measurements: PubChem BioAssay (NCI)
Compounds without any hit were thinned out: in the full panel of roughly 83,000, 20% have a hit.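 Method: cells in 96-well plates; compound added at one concentration; 48 h incubation; percent growth measured; values under 10 scored active.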 A number with no mark means an inactive call. Active and inactive are the calls of the source.

How the values were obtained:
Test in all cases: NCI-60 one-dose screen, 48 h (100 = growth as untreated, 0 = no growth, -100 = all killed)
Conditions in all cases: 10 µM unless noted
HCT-15 colon = tested on: HCT-15 colon
HT29 colon = tested on: HT29 colon
SNB-75 CNS = tested on: SNB-75 CNS
SNB-19 CNS = tested on: SNB-19 CNS
U251 CNS = tested on: U251 CNS
PC-3 prostate = tested on: PC-3 prostate
SK-MEL-5 melanoma = tested on: SK-MEL-5 melanoma
UACC-62 melanoma = tested on: UACC-62 melanoma
SK-MEL-28 melanoma = tested on: SK-MEL-28 melanoma
SK-MEL-2 melanoma = tested on: SK-MEL-2 melanoma
EKVX NSCLC = tested on: EKVX NSCLC
SN12C renal = tested on: SN12C renal
UO-31 renal = tested on: UO-31 renal
TK-10 renal = tested on: TK-10 renal
ACHN renal = tested on: ACHN renal
CAKI-1 renal = tested on: CAKI-1 renal
A498 renal = tested on: A498 renal
CCRF-CEM leukemia = tested on: CCRF-CEM leukemia
MOLT-4 leukemia = tested on: MOLT-4 leukemia

Row | Compound | growth (HCT-15 colon) | growth (HT29 colon) | growth (SNB-75 CNS) | growth (SNB-19 CNS) | growth (U251 CNS) | growth (PC-3 prostate) | growth (SK-MEL-5 melanoma) | growth (UACC-62 melanoma) | growth (SK-MEL-28 melanoma) | growth (SK-MEL-2 melanoma) | growth (EKVX NSCLC) | growth (SN12C renal) | growth (UO-31 renal) | growth (TK-10 renal) | growth (ACHN renal) | growth (CAKI-1 renal) | growth (A498 renal) [%] | growth (CCRF-CEM leukemia) | growth (MOLT-4 leukemia)
1 | CC(C)c1ccc2c(N)c(C(=O)Nc3ccc(C(F)(F)F)cn3)sc2n1 | 58.7% | 69.5% | 78.6% | 71.5% | 62.9% | 44.7% | 5.02% (active) | 69.7% | 77.3% | 77.6% | 26.4% | 70.5% | 62% | 76.5% | 49% | 55.2% | 115 | 34.1% | 7.3% (active)
2 | N#Cc1c(-c2ccc(Cl)cc2)nc2n[nH]c(-c3ccc(Cl)cc3)c2c1-c1ccc(C(F)(F)F)cc1 | -47.2% (active) | 0.823% (active) | -17.5% (active) | 11.3% | -33.6% (active) | 8.27% (active) | -84% (active) | -58.6% (active) | 1.54% (active) | -66.9% (active) | -10.5% (active) | -5.91% (active) | -1.42% (active) | 15.9% | 2.15% (active) | -20.1% (active) | 50.5 | -7.76% (active) | 12.8%
3 | Cn1cc(-c2nc(N)nnc2-c2c[nH]c3ccc(F)cc23)c2cccnc21 | 51.8% | 44.5% | 7.07% (active) | 39% | 35.7% | 51.2% | 35.3% | 29.8% | 75.1% | 85.6% | 62.3% | 49.3% | 14.8% | 44.6% | 14.9% | 12.6% | 36.8 | 27.5% | 18.2%
4 | CN1CCc2c(sc3ncnc(N/N=C/c4ccc(Cl)cc4Cl)c23)C1 | 10.2% | -88.4% (active) | -50.4% (active) | 26.8% | 2.63% (active) | 25.3% | -89.2% (active) | -79.9% (active) | -33.1% (active) | 9% (active) | 33.1% | -32.8% (active) | -95.7% (active) | -84% (active) | -66.6% (active) | -61.6% (active) | 28.5 | -8.48% (active) | 1.96% (active)
5 | S=c1c2ccccc2nc2n1CCc1c-2[nH]c2ccccc12 | 68.9% | 78.8% | 0.815% (active) | 16.1% | 73.8% | 60.8% | 67% | 64.1% | 74.8% | 72.9% | 50.6% | 60.9% | 56.8% | 69% | 42.4% | 36.6% | 112 | 96.2% | 74.1%
6 | O=C(O)c1cccc(-c2ccc(/C=N/NC(=O)c3[nH]c4ccc(Br)cc4c3-c3ccccc3)s2)c1 | 17.4% | 69% | 29.6% | 26.2% | 27% | 56.9% | 30.1% | 19.5% | 44.2% | 26.3% | 35.2% | 57.5% | 47.9% | 86.8% | 44.1% | 74.7% | 100 | 31% | 45.3%
7 | O=S(=O)(Nc1cccc(-n2cnc3cc(-c4ccc(O)cc4)ccc32)c1)C1CC1 | 27.2% | 16.7% | -22.3% (active) | 37.7% | 17.6% | 40% | 12.6% | 34.5% | 43.6% | 51.7% | 46.4% | 34.8% | 21% | 65% | 21.3% | 18.9% | 30.6 | 23.6% | 13.7%
8 | COc1cc(-c2ccc(/C=N/NC(=O)c3[nH]c4ccc(Br)cc4c3-c3ccccc3)s2)cc(OC)c1OC | 66% | 93.6% | 66.4% | 63.9% | 63.4% | 76.5% | 89.8% | 84.5% | 84.1% | 104% | 73.7% | 92.6% | 96.9% | 106% | 75.6% |  | 130 | 73.2% | 79.1%
9 | CC(=O)Nc1ccc(-c2cn(-c3cccc(C(=O)Nc4ccc(N5CCN(C)CC5)cc4)c3)nn2)cn1 | 91.5% | 6.82% (active) | 99% | 49.4% | 50.8% | 72.2% | 87.8% | 114% | 101% | 92.5% | 80.9% | 80.1% | 100% | 86.5% | 88.1% |  | 160 | 40% | 59.8%
10 | Nc1cc2ccccc2c(=O)n1NC(=O)c1ccc(I)cc1 | 102% | 101% | 70% | 95.6% | 97.4% | 100% | 101% | 93.2% | 103% | 102% | 94.2% | 107% | 92% | 115% | 106% | 83.6% | 103 | 97.8% | 99.2%
11 | N#Cc1c(-c2cccc3ccccc23)cc(-c2cccc(OCC(=O)O)c2)[nH]c1=O | 100% | 102% | 73.7% | 97.1% | 103% | 91.7% | 100% | 90.5% | 102% | 115% | 93.5% | 96.8% | 71.3% | 104% | 100% | 74.2% | 99.3 | 96.8% | 85.7%
12 | O=C(O)c1ccc(-c2ccc(/C=N/NC(=O)c3[nH]c4ccc(Br)cc4c3-c3ccccc3)s2)cc1 | -34.6% (active) | -7.12% (active) | -11.3% (active) | 14.4% | 14.5% | 18.7% | -49.6% (active) | -51.9% (active) | 11.9% | -43% (active) | 13.3% | 11.5% | 24.7% | 22.8% | 14.2% | 20% | 40 | 7.68% (active) | 10.7%
13 | CCOc1ccc(-c2c(C#N)c(-c3ccc(Cl)cc3)nc3n[nH]c(-c4ccc(Cl)cc4)c23)cc1OC | 19.6% | 34.2% | 58.5% | 77% | 62.9% | 28% | 28.2% | 68.5% | 60.2% | 64% | 26.6% | 69.2% | 33.2% | 90% | 53.4% | 53.1% | 114 | 33.7% | -3.16% (active)
14 | Cc1ncsc1-c1ccc(CNC(=O)[C@@H]2C[C@@H](O)CN2C(=O)[C@@H](NC(=O)C2(F)CC2)C(C)(C)C)c(OCCOCCOCCOCCOc2nc(Nc3cc(S(C)(=O)=O)ccc3N[C@@H](c3cccc4c3OC(F)(F)O4)c3ncccc3Cl)nc(N3CCNCC3)n2)c1 | 99.4% | 88.1% | 63.2% | 64.8% | 65.8% | 71.7% | 65.4% | 84.8% | 89.2% | 112% | 80.8% | 80.9% | 98.5% | 109% | 98.9% |  | 116 | -9.39% (active) | -5.45% (active)
15 | CSc1ccc(C(=O)Nc2ccc3nn(/C(C#N)=C/c4ccccn4)nc3c2)cc1 | -70.1% (active) | -88.6% (active) | 33.1% | -70.9% (active) | -84.1% (active) | -28% (active) | -54.9% (active) | -91.2% (active) | -83.5% (active) | -77.8% (active) | -96.3% (active) | -45.5% (active) | -100% (active) | -96.7% (active) | -96% (active) | -42.9% (active) | 56.8 | -33.8% (active) | -24.9% (active)
16 | COc1ccc2cc([C@H](C)C(=O)N/N=C/c3ccc(Br)cc3)ccc2c1 | 101% | 106% | 71.4% | 98.8% | 100% | 106% | 99.9% | 95.6% | 108% | 109% | 94.2% | 97.2% | 83.3% | 101% | 106% | 87.2% | 107 | 101% | 86.6%
